Growth data for nine compounds are collected here from PubChem BioAssay (NCI).

Among the test systems are SR leukemia; RPMI-8226 leukemia; OVCAR-8 ovarian; OVCAR-5 ovarian; OVCAR-4 ovarian; SK-OV-3 ovarian; IGROV1 ovarian; OVCAR-3 ovarian; HS 578T breast; NCI/ADR-RES ovarian; T-47D breast; BT-549 breast; MDA-MB-435 melanoma; MCF7 breast; HCT-116 colon; KM12 colon; SW-620 colon; HCC-2998 colon.
What all share (assay): NCI-60 one-dose screen, 48 h (100 = growth as untreated, 0 = no growth, -100 = all killed)
Holding throughout (conditions): 10 µM unless noted

This is part of a sample that, as a whole, favours compounds with a hit. Of some 83,000 tested, about 20% had one in any assay.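 Note: values are percent growth. 100 is the growth of untreated cells, values between 100 and 0 indicate rising inhibition; between -100 and 0 indicates cell death.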 Unmarked numbers belong to inactive results. Active and inactive are the calls of the source. Rule for the calls: active = growth percent below 10; inactive = the rest.

`COc1ccc2c(c1)c(-c1cc(-c3cn(C)c4ccc(OC)cc34)on1)cn2C`: the growth is 104% in the test on SR leukemia; 84.6% with RPMI-8226 leukemia; 97.5% in the test on OVCAR-8 ovarian; 78.5% in the test with OVCAR-5 ovarian; 112% in the test with OVCAR-4 ovarian; 93.3% in the test on SK-OV-3 ovarian. Moreover, the growth with IGROV1 ovarian was 87.4%; with OVCAR-3 ovarian, 107%; in the test with HS 578T breast it was 90.3%; in the test with NCI/ADR-RES ovarian, 95.4%; with T-47D breast, 80.9%; in the test on BT-549 breast, 127%. Also, the growth was 116% in the test with MDA-MB-435 melanoma, 89% in the test on MCF7 breast, 89.1% in the test on HCT-116 colon and 106% in the test on KM12 colon.
On to `CC(CN)[C@@H]1CC[C@]2(CO)CC[C@]3(C)[C@H](CC[C@@H]4[C@@]5(C)CCC(N)C(C)(C)[C@@H]5CC[C@]43C)[C@@H]12` (some centres not stated), for which the growth in the test with SR leukemia is -46.4% (active); with RPMI-8226 leukemia, -38.2% (active); in the test with OVCAR-8 ovarian, -78.4% (active); in the test on OVCAR-5 ovarian it was -51.4% (active); with OVCAR-4 ovarian, -38.9% (active); with SK-OV-3 ovarian, 103%. For the same compound, the growth in the test on IGROV1 ovarian is 62.2%; in the test with OVCAR-3 ovarian, -84.2% (active); in the test with HS 578T breast, 4.39% (active); with NCI/ADR-RES ovarian, 53.6%; in the test on T-47D breast it was 6% (active); with MDA-MB-435 melanoma, -29.2% (active). Also, the growth in the test with SW-620 colon is -75.7% (active); with MCF7 breast it was -71.2% (active); in the test on HCT-116 colon it was -81.2% (active); in the test on HCC-2998 colon, -77.5% (active); with KM12 colon, -73.5% (active).
Regarding `O=C(CCl)Nc1ccc2c(Nc3cc(O)ccc3Cl)ncnc2c1`, the growth in the test with SR leukemia is -22.5% (active); with RPMI-8226 leukemia it was -45.9% (active); in the test on OVCAR-8 ovarian it was -33.9% (active); in the test with OVCAR-5 ovarian, -74.7% (active); with OVCAR-4 ovarian, -65.2% (active); in the test on SK-OV-3 ovarian, -4.95% (active). Moreover, the growth in the test on IGROV1 ovarian was -71.2% (active); with OVCAR-3 ovarian, -83.4% (active); in the test on HS 578T breast, 4.71% (active); with NCI/ADR-RES ovarian it was -39.8% (active); with T-47D breast it was -52.4% (active); with BT-549 breast, -78.5% (active). Further, the growth in the test on MDA-MB-435 melanoma is -69.4% (active); in the test on MCF7 breast it was -57.9% (active); in the test with HCT-116 colon, -74.5% (active); with HCC-2998 colon, -3.99% (active); in the test on KM12 colon, -64.7% (active).
Turning to `COc1cc2c(/C=C3\C(=O)Nc4ccccc43)c(C(=O)O)[nH]c2cc1C`, the growth with SR leukemia was 91.3%; with RPMI-8226 leukemia, 87%; in the test with OVCAR-8 ovarian, 103%; in the test on OVCAR-5 ovarian, 59.1%; in the test on OVCAR-4 ovarian it was 95.3%; in the test on SK-OV-3 ovarian, 129%. Further, the growth is -10% (active) with IGROV1 ovarian; 108% in the test with OVCAR-3 ovarian; 137% with HS 578T breast; 84.1% in the test on NCI/ADR-RES ovarian; 113% in the test on T-47D breast; 102% in the test with BT-549 breast. Also, the growth is 105% in the test with MDA-MB-435 melanoma; 72% with MCF7 breast; 96.5% in the test on HCT-116 colon; 103% with HCC-2998 colon; 99.8% with KM12 colon.
Turning to `COc1ccc(C2C3=C(COC3=O)N(CCO)c3cc4c(cc32)OCCO4)cc1OC` (configuration not stated), the growth in the test with SR leukemia is 16.8%; in the test on RPMI-8226 leukemia it was 28.5%; in the test on OVCAR-8 ovarian it was 53.3%; in the test on OVCAR-5 ovarian it was 67.1%; with OVCAR-4 ovarian, 41.3%; in the test with SK-OV-3 ovarian, 29.2%. Also, the growth with IGROV1 ovarian is 37.1%; in the test on OVCAR-3 ovarian it was -37% (active); with HS 578T breast, -11.4% (active); in the test on NCI/ADR-RES ovarian it was 65.4%; in the test on BT-549 breast, 53.9%; in the test with MDA-MB-435 melanoma it was -44.1% (active). In addition, the growth was 13.2% with SW-620 colon; 15.9% in the test with MCF7 breast; 18.2% with HCT-116 colon; 48.7% with HCC-2998 colon; 23.2% in the test with KM12 colon.
Take `CS(=O)(=O)Nc1cncc(-c2ccc3ncnc(Nc4ccc(F)c(Cl)c4)c3c2)c1`: the growth is 23.3% in the test with SR leukemia; 15.7% in the test on RPMI-8226 leukemia; 47.1% in the test with OVCAR-8 ovarian; 33.3% with OVCAR-5 ovarian; 63.4% with OVCAR-4 ovarian; -0.027% (active) with SK-OV-3 ovarian. Besides, the growth in the test with IGROV1 ovarian is -17.2% (active); with OVCAR-3 ovarian it was 22.1%; in the test on HS 578T breast it was 3.01% (active); with NCI/ADR-RES ovarian, 84%; with BT-549 breast, 32.4%; in the test on MDA-MB-435 melanoma, 49%. The growth is 43.1% with SW-620 colon; 13.1% in the test with MCF7 breast; 19.6% in the test with HCT-116 colon; 66% in the test with HCC-2998 colon; 59.4% with KM12 colon.
As to `NS(=O)(=O)c1ccc(N/C=C/C(=O)c2cc3ccccc3oc2=O)cc1`, the growth with SR leukemia is 78.1%; with RPMI-8226 leukemia it was 98.4%; with OVCAR-8 ovarian it was 104%; with OVCAR-5 ovarian, 106%; in the test on OVCAR-4 ovarian, 87.5%; in the test on SK-OV-3 ovarian, 83.4%. The growth is 91.5% in the test with IGROV1 ovarian; 101% with OVCAR-3 ovarian; 92.4% in the test on HS 578T breast; 97.8% with NCI/ADR-RES ovarian; 89.1% with T-47D breast; 100% in the test on MDA-MB-435 melanoma. The growth in the test with SW-620 colon was 95.5%; with MCF7 breast, 68.8%; in the test on HCT-116 colon it was 97.1%; in the test on HCC-2998 colon it was 109%; with KM12 colon, 98.2%.
On to `Cn1cccc1/C=C1\C(=O)Nc2ccccc21`, for which the growth is 72.8% in the test on SR leukemia; 103% in the test on RPMI-8226 leukemia; 107% in the test with OVCAR-8 ovarian; 87.2% in the test on OVCAR-5 ovarian; 48% in the test with OVCAR-4 ovarian; 94.4% with SK-OV-3 ovarian. For the same compound, the growth in the test with IGROV1 ovarian is 76.3%; in the test on OVCAR-3 ovarian, 74.7%; in the test on HS 578T breast it was 101%; in the test with NCI/ADR-RES ovarian, 93.2%; in the test with T-47D breast, 18.2%; in the test on MDA-MB-435 melanoma it was 103%. In addition, the growth is 99.5% in the test on SW-620 colon; 12.3% in the test with MCF7 breast; 102% in the test on HCT-116 colon; 48.8% with HCC-2998 colon; 21.8% in the test with KM12 colon.
As for `Cc1ccc(/C=C/C(=O)c2ccc(NC(=O)CSc3nc4c([nH]3)c(=O)n(C)c(=O)n4C)cc2)c(C)c1`, the growth in the test with SR leukemia is 30.4%; with RPMI-8226 leukemia, 52.6%; in the test with OVCAR-8 ovarian, 40.3%; with OVCAR-5 ovarian, 124%; in the test with OVCAR-4 ovarian, 36.9%; in the test with SK-OV-3 ovarian it was 30.9%. Further, the growth with IGROV1 ovarian was 36.3%; with OVCAR-3 ovarian, 13.8%; in the test on HS 578T breast it was 27.4%; with NCI/ADR-RES ovarian, 82.7%; with BT-549 breast, 69.9%; with MDA-MB-435 melanoma, 60.7%. Besides, the growth with SW-620 colon was 49%; in the test with MCF7 breast, 39.8%; in the test on HCT-116 colon, 5.13% (active); in the test on HCC-2998 colon it was 45.1%; in the test with KM12 colon, 37.5%.
